# Results as given in the supplement of paper PMC10933113.
# Counter-ions that a name gives are not always drawn. ± gives the uncertainty stated by the source.
# Test system: THP-1
# Experiment: CD86 surface expression induction over DMSO control (% over DMSO); higher = stronger dendritic cell activation
# Conditions: exposure time: 24 h
# Method: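 hCLAT-like CD54 and CD86 surface expression on THP1 cells after 24 h exposure at a single concentration (highest non-cytotoxic concentration, or 100-200 µM if not cytotoxic). Flow cytometry (iQue) was run on 5,000 live cells.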
row,Structure (SMILES),CD86 surface expression induction
1,Cc1cc(C2CC2)nc(Nc2ccccc2)n1 [Cyprodinil] (200 µM),44.9 ± 64
2,"O=[N+]([O-])c1cc([N+](=O)[O-])c2ccccc2c1 [1,3-Dinitronaphthalene] (200 µM)",2.95 ± 4.5
3,COc1ccc(O)c(C(C)(C)C)c1 [2-tert-Butyl-4-methoxyphenol] (200 µM),-4.34 ± 6.1
4,CCS(=O)(=O)CCSP(=O)(OC)OC [Demeton-S-methylsulphon] (10 µM),-12.6 ± 14
5,O=C(N/N=C/c1ccc([N+](=O)[O-])o1)c1cc([N+](=O)[O-])cc([N+](=O)[O-])c1O [Nifursol] (200 µM),8.52 ± 13
6,CCOCN(C(=O)CCl)c1c(C)cccc1CC [Acetochlor] (10 µM),90 ± 25
7,c1cc(OCC2CO2)ccc1Cc1ccc(OCC2CO2)cc1 (centres undefined) [Bis[4-(glycidyloxy)phenyl]methane] (100 µM),7.56 ± 6.6
8,Cc1ccc2c(c1N)C(=O)c1ccccc1C2=O [1-Amino-2-methylanthraquinone] (100 µM),102 ± 24
9,CCc1cccc(CC)c1N(COC)C(=O)CCl [Alachlor] (100 µM),22.3 ± 7.5
10,C[C@]12CC[C@H](O)C[C@H]1CC[C@@H]1[C@@H]2C[C@@H](O)[C@]2(C)[C@@H](C3=CC(=O)OC3)CC[C@]12O [Digoxigenin] (10 µM),46.8 ± 22
11,"Nc1ccc(Cl)cc1Cl [2,4-Dichloroaniline] (200 µM)",-3.25 ± 7.7
12,ClC1=C(Cl)C2(Cl)C3C(Cl)C(Cl)CC3C1(Cl)C2(Cl)Cl (centres undefined) [Chlordane] (200 µM),33.3 ± 45
13,NCCc1ccc(O)cc1 [Tyramine] (100 µM),-4.16 ± 4.5
14,C=CC(=O)OCC(COC(=O)C=C)(COC(=O)C=C)COC(=O)C=C [Pentaerythritol tetraacrylate] (10 µM),8.9 ± 7.2
15,Fc1ccc(Oc2ccnc3cc(Cl)cc(Cl)c23)cc1 [Quinoxyfen] (200 µM),2.53 ± 5
16,N#C/C=C/C#N [Fumaronitrile] (10 µM),-2.66 ± 6.7
17,Nc1ccc2ccccc2c1 [2-Naphthylamine] (100 µM),68.7 ± 65
18,NNCc1ccccc1 (100 µM),2.81 ± 0.59
19,CC(C)=CC1C(C(=O)OCc2coc(Cc3ccccc3)c2)C1(C)C (centres undefined) [Resmethrin] (200 µM),16.4 ± 4.8
20,O=C1C=CC(=O)c2ccccc21 (10 µM),366 ± 22

row,Structure (SMILES),CD86 surface expression induction
1,c1ccc2c(c1)OCC(C1=NCCN1)O2 (centres undefined) [Idazoxan] (10 µM),-10.6 ± 13
2,O=C(O)c1ccccc1C(=O)Nc1cccc2ccccc12 [Naptalam*] (200 µM),78.5 ± 110
3,CC(COc1ccc(Oc2ccccc2)cc1)Oc1ccccn1 (centres undefined) [Pyriproxyfen] (200 µM),-0.44 ± 4.1
4,"Nc1ccc(N)cc1 [1,4-Benzenediamine] (10 µM)",29
5,Cl/C=C\C[N+]12CN3CN(CN(C3)C1)C2 [Chloroallyl methenamine chloride] (10 µM),-4.14 ± 1.1
6,CCC(C)(NC(=O)c1cc(Cl)c(C)c(Cl)c1)C(=O)CCl (centres undefined) [Zoxamide] (10 µM),-5.9 ± 2.3
7,CCC(C)(c1ccc(O)cc1)c1ccc(O)cc1 [Bisphenol B] (200 µM),4.76 ± 3
8,COP(=S)(OC)Oc1nc(Cl)c(Cl)cc1Cl [Chlorpyrifos-methyl] (200 µM),17.7 ± 42
9,CCCCOCN(C(=O)CCl)c1c(CC)cccc1CC [Butachlor] (10 µM),-11.7 ± 10
10,[Cl][Cd][Cl] [Cadmium II chloride] (200 µM),51.1 ± 5.8
11,CCOC(=O)CC(SP(=S)(OC)OC)C(=O)OCC (centres undefined) [Malathion] (100 µM),-0.63 ± 4.7
12,O=[N+]([O-])c1ccc(Oc2ccc(C(F)(F)F)cc2[N+](=O)[O-])cc1 [Fluorodifen] (10 µM),-11.9 ± 9.2
13,"c1ccc(-c2cccc(-c3ccccc3)c2)cc1 [1,1':3',1''-Terphenyl] (200 µM)",17.1 ± 26
14,"CC(C)(C)C(=O)CCl [1-Chloro-3,3-dimethyl-butan-2-one] (200 µM)",-2.11 ± 2.4
15,COc1ccccc1N [2-Methoxyaniline hydrochloride] (100 µM),-19.9 ± 30
16,"O=C(CCl)CCl [1,3-Dichloropropanone] (200 µM)",16.5 ± 17
17,CCOP(=S)(OCC)SC(CCl)N1C(=O)c2ccccc2C1=O (centres undefined) [Dialifor] (100 µM),0.69 ± 0.85
18,COc1ccc(C(c2ccc(OC)cc2)C(Cl)(Cl)Cl)cc1 [Methoxychlor] (200 µM),70.8 ± 55
19,O=[N+]([O-])c1c(Cl)c(Cl)c(Cl)c(Cl)c1Cl [Pentachloronitrobenzene] (100 µM),55.3 ± 53
